The source of these data is the supplement of paper PMC8728848.

The sample as a whole holds a higher share of the strongest signals than the screen did.

What all share (experiment): glycan array binding signal (z-score within array); higher = stronger binding
What all share (conditions): glycan notation: IUPAC condensed, linker removed

For experiment [1], the target named is Neu5Ac(a2-3)Gal(b1-3)[GlcNAc(b1-6)]GalNAc. The method, boiled down:
(§1)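 The binding signal is a Z-score computed within each array. Data were drawn from 3228 arrays in the Consortium for Functional Glycomics database, restricted to those with a known protein sequence. Scores were averaged over arrays of the same protein sequence at different concentrations or buffers, and over linkers, and negative values can be taken as non-binding.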

The target in experiment [2] is Neu5Ac(a2-3)Gal(b1-4)GlcNAc(b1-3)Gal(b1-4)GlcNAc(b1-2)Man(a1-3)[Neu5Ac(a2-3)Gal(b1-4)GlcNAc(b1-3)Gal(b1-4)GlcNAc(b1-2)Man(a1-6)]Man(b1-4)GlcNAc(b1-4)GlcNAc. Summed up:
as §1

For experiment [3], the target named is Neu5Ac(a2-3)Gal(b1-4)GlcNAc(b1-3)Gal(b1-4)GlcNAc(b1-3)GalNAc. Summed up: as §1
Experiment [4] has as its target Neu5Ac(a2-3)Gal(b1-4)GlcNAc6S. Summed up: as §1
For experiment [5], the target named is Neu5Ac(a2-3)Gal(b1-4)[Fuc(a1-3)]GlcNAc6S. The method, boiled down:
as §1

Experiment [6] concerns the target Neu5Ac(a2-3)Gal6S(b1-4)GlcNAc. Summed up:
as §1

Experiment [7] has as its target Neu5Ac(a2-3)[Neu5Ac(a2-6)]GalNAc. The method, boiled down: as §1
The target of experiment [8] is Neu5Ac(a2-6)Gal(b1-4)GlcNAc(b1-2)Man(a1-3)[Neu5Ac(a2-6)Gal(b1-4)GlcNAc(b1-2)Man(a1-6)]Man(b1-4)GlcNAc(b1-4)[Fuc(a1-6)]GlcNAc. Summed up: as §1
The target in experiment [9] is Neu5Ac(a2-6)Gal(b1-4)GlcNAc(b1-2)[Neu5Ac(a2-6)Gal(b1-4)GlcNAc(b1-4)]Man(a1-3)[GlcNAc(b1-4)][Neu5Ac(a2-6)Gal(b1-4)GlcNAc(b1-2)[Neu5Ac(a2-6)Gal(b1-4)GlcNAc(b1-6)]Man(a1-6)]Man(b1-4)GlcNAc(b1-4)GlcNAc. The method, boiled down: as §1
In experiment [10] the target is Neu5Ac(a2-6)Gal(b1-4)GlcNAc(b1-3)Gal(b1-4)GlcNAc. Summed up: as §1
Experiment [11] deals with Neu5Ac(a2-6)Gal(b1-4)GlcNAc(b1-3)Gal(b1-4)GlcNAc(b1-2)Man(a1-3)[Neu5Ac(a2-6)Gal(b1-4)GlcNAc(b1-3)Gal(b1-4)GlcNAc(b1-2)Man(a1-6)]GalNAc. Summed up:
as §1

The target of experiment [12] is Neu5Ac(a2-6)Gal(b1-4)GlcNAc(b1-3)Gal(b1-4)GlcNAc(b1-3)Gal(b1-4)GlcNAc(b1-2)Man(a1-3)[Neu5Ac(a2-6)Gal(b1-4)GlcNAc(b1-3)Gal(b1-4)GlcNAc(b1-3)Gal(b1-4)GlcNAc(b1-2)Man(a1-6)]GalNAc. Summed up: as §1
The target in experiment [13] is Neu5Ac(b2-6)Gal(b1-4)GlcNAc. Summed up: as §1
Experiment [14] deals with Neu5Gc(a2-8)Neu5Gc(a2-3)Gal(b1-4)GlcNAc(b1-3)Gal(b1-4)GlcNAc. The method, boiled down:
as §1

B1: DC-Sign-R (Homo sapiens), Q9H2X3 (protein)
chain: MSDSKEPRVQQLGLLEEDPTTSGIRLFPRDFQFQQIHGHKSSTGCLGHGALVLQLLSFMLLAGVLVAILVQVSKVPSSLSQEQSEQDAIYQNLTQLKAAVGELSEKSKLQEIYQELTQLKAAVGELPEKSKLQEIYQELTRLKAAVGELPEKSKLQEIYQELTRLKAAVGELPEKSKLQEIYQELTRLKAAVGELPEKSKLQEIYQELTELKAAVGELPEKSKLQEIYQELTQLKAAVGELPDQSKQQQIYQELTDLKTAFERLCRHCPKDWTFFQGNCYFMSNSQRNWHDSVTACQEVRAQLVVIKTAEEQNFLQLQTSRSNRFSWMGLSDLNQEGTWQWVDGSPLSPSFQRYWNSGEPNNSGNEDCAEFSGSGWNDNRCDVDNYWICKKPAACFRDE
Regarding B1, the “glycan array binding signal (z-score)” value in [1] is 2.7; in experiment [2] it was 1.11; in experiment [3] it was 2.49; in experiment [4], -0.795; in experiment [5] it was -0.531; in [6], -0.255. Further, the “glycan array binding signal (z-score)” value is 0.964 in [7]; -0.156 in experiment [8]; 3.11 in [9]; -0.464 in experiment [10]; 4.44 in [11]; 2.81 in experiment [12]. Also, the “glycan array binding signal (z-score)” value turned out to be 3.63 in [13] and 1.55 in experiment [14].
